# Assay results: PubChem BioAssay (Tox21)
# Results filed as inconclusive are left out. Activity calls are given as the source filed them. Calls come from the whole dose curve; as a rule, active = well fitted activation curve with a large enough effect in the signal ratio in the repeat runs (not every such curve was filed as active); inconclusive = weak or mixed curves; inactive = flat fitted curve, though single readings scatter; the % refers to the signal ratio.
# Test: qHTS assay to identify small molecule agonists of the hypoxia (HIF-1) signaling pathway (AID 1224846)
# Details: HRE-bla ME-180 cells, beta-lactamase ratio, 17 h; series mostly up to 76.8 µM; activation: at the top concentration
# From the text: U.S. Tox21 Program National Center for Advancing Translational Sciences [NCATS] NIH Chemical Genomics Center [NCGC] U.S. Environmental Protection Agency [EPA] National Institutes of Environmental Health Sciences [NIEHS] National Toxicology Program [NTP] U.S. Food and Drug Administration [FDA] Tox21 Assay Overview: Hypoxia-inducible factor-1 (HIF-1) is the major hypoxia-regulated transcription factor that controls cellular responses to low oxygen concentration. HIF-1 is composed of two subunits: hypoxia responsive HIF-1-alpha and constitutively expressed HIF-1-beta, which is also known as aryl hydrocarbon receptor nuclear translocator. During hypoxic conditions, HIF-1-alpha heterodimerizes with HIF-1-beta and translocates into the nucleus where the HIF-1 complex binds to the hypoxia-response element (HRE) and activates expression of target genes such as VEGF (vascular endothelial growth factor). The HIF-1 pathway is essential to normal growth and development, and is involved in the pathophysiology of cancer, inflammation, and ischemia. Using a beta-lactamase reporter-gene under control of the hypoxia response element, a cell-based assay [CellSensor(TM) HRE-bla ME-180 from Life Technologies, Carlsbad, CA] was used to measure hypoxia-induced signaling. Tox21 10K library compounds were measured for their ability to induce the reporter gene activity.
# Tox21 Assay Protocol Summary: HRE-bla ME-180 cells were dispensed at 2,000 cells per well in 6 uL of assay medium containing 0.5% dialyzed FBS into black wall/clear-bottom 1536-well plates using a Multidrop Combi (Thermo Scientific, Waltham, MA) dispenser. After the assay plates were incubated at 37C and 5% CO2 for 5 hrs, 23 nL of compounds dissolved in DMSO, positive controls or DMSO only was transferred to each well of the assay plate using a Pintool station (Kalypsys, San Diego, CA). The assay plates were incubated at 37C and 5% CO2 for 17 hrs. One uL of LiveBLAzerTM B/G FRET substrate (CCF4-AM) (Life Technologies) was added to each well using a Flying Reagent Dispenser (Aurora Discovery, San Diego, CA).
# % is set by controls: 0 for no effect and ±100 for the full control effect.
Structure (SMILES),activation,outcome
CNC(=O)Oc1cc(C)c(SC)c(C)c1,0.0109% (inactive),–
OCC(c1ccc(Cl)cc1)c1ccc(Cl)cc1,3.6% (inactive),–
CCN(CC)C(=O)Cl,-0.173% (inactive),–
ClC(Cl)=C(c1ccc(Cl)cc1)c1ccccc1Cl,0.983% (inactive),–
CCOC(=O)C(O)(c1ccc(Cl)cc1)c1ccc(Cl)cc1,–,inactive
O=[N+]([O-])c1c(Cl)c(Cl)cc(Cl)c1Cl,2.8% (inactive),–
N#CCCNCCC#N,-1.41% (inactive),–
N#Cc1cc([N+](=O)[O-])ccc1N,0.378% (inactive),–
c1ccc2c(c1)Sc1ccccc1N2CC1CN2CCC1CC2 (stereo not given),3.55% [at 35.5 µM] (inactive),–
ClC1=C(Cl)[C@]2(Cl)[C@@H]3[C@@H](Cl)[C@H]4O[C@H]4[C@@H]3C1(Cl)C2(Cl)Cl,3.75% (inactive),–
